The campaign covered roughly 2,400 compounds. About 2,000 (83%) were called active.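 Rule for the calls: active = inhibition above the solvent-only control well mean plus 3 SD, limit set per screening run (cut at about 23% in these data); inactive = the rest.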 The set was probably picked from earlier hits. Only a sample is shown.

For this assay, the target named is Guanyl-specific ribonuclease T1 (Aspergillus oryzae (strain ATCC 42149 / RIB 40)) (UniProt P00651). Nature of the assay: blockers of Aspergillus RNase T1 cleavage – biochemical, fluorescence polarization, counter-screen for TPT1 inhibitor project (AID 2153).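 Note: plate controls were DMSO wells with enzyme for no effect and wells without RNase T1 for full effect; inhibitors block cleavage so intact labeled substrate keeps polarization high.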 The note with it: 1536-well, at 5 µM, hits give high values. A general note: In fluorescence polarisation assays a small probe gives low polarisation when free and higher when bound to something large.
Sequence of Guanyl-specific ribonuclease T1 (Aspergillus oryzae (strain ATCC 42149 / RIB 40)) (P00651 whole entry, looked up): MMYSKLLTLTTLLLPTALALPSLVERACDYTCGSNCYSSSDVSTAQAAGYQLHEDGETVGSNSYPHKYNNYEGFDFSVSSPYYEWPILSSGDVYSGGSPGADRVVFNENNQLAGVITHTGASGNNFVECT
For the compound `CC(C)(C)c1ccc(/C=C2\Oc3c(ccc(O)c3CN3CCN(CCO)CC3)C2=O)cc1`, the inhibition (in general, the change of the read-out against control, counted positive when it falls) was 45.6% (active). `COc1cc(/C=C(\C#N)c2nc3c(s2)CC(C)CC3)ccc1O` (stereo not given): the inhibition was 125% (active).

For `CSC1=N/C(=C\C=C\c2cccs2)C(=O)S1`, the inhibition was 64.5% (active). As for `COc1ccc(C2=NN(C(=O)c3ccccc3C(=O)O)C(c3ccccc3O)C2)cc1` (stereo not given), the figure is 37.9% (active).

For the compound `COc1cc(/C=C2/SC(=S)N(Cc3ccccc3)C2=O)cc(OC)c1O`, the inhibition was 108% (active).

Regarding `CN1C(=O)/C(=C\c2ccc(-c3ccccc3)o2)SC1=S`, the inhibition is 96.2% (active). Turning to `COc1ccc(Cc2nc(-c3ccccn3)no2)cc1OC`, the inhibition was 13.1% (inactive). As for `O=S(=O)(O)Oc1c[nH]c2ccccc12`, the figure is 49.5% (active); as for `Cc1ccc(Nc2nc(Cl)c(C=O)s2)cc1`, 77.2% (active); as for `O=C(O)C(c1ccccc1)N1C(=O)/C(=C\c2ccc(-c3cccc(Cl)c3)o2)SC1=S` (stereo not given), 146% (active). In the case of `Cc1cc(C)c(/C=C2\C(=O)Nc3ccccc32)[nH]1` it was 118% (active); in that of `O=C(/C=C/c1ccc(N2CCOCC2)cc1)c1ccccc1`, 91.3% (active). As for `N#CC1=C(N)Oc2c(sc3ccccc23)C1c1ccco1` (stereo not given), the figure is 76.9% (active); as for `CN(C)c1ccc(/C=C2\NC(=S)N(Cc3ccccc3)C2=O)cc1`, 144% (active); as for `COc1ccc(N=C(C)c2sc3ccccc3c2O)cc1`, 82.8% (active). Regarding `NC(=O)c1c(Nc2nc3c(F)cccc3s2)sc2c1CCCC2`, the inhibition was 97.8% (active).

As for `Cc1c(-c2ccccc2)cn2c1-c1ccc(C)n1CC2`, the inhibition is 47.3% (active). For `CN1/C(=C\C=C2\N=C(c3ccc(F)cc3)OC2=O)C(C)(C)c2ccccc21`, the inhibition was 140% (active).

Take `COC(=O)c1[nH]c2cccc(C)c2c1NC(=O)CN1CCCc2ccccc21`: the inhibition was 29.8% (active). Turning to `CCOc1ccc(-n2c(O)c(/C=N/c3ccnn3Cc3ccncc3)c3ccccc3c2=O)cc1`, the inhibition is 92% (active).

As for `CCn1c(/C=C/c2ccc([N+](=O)[O-])o2)nc2ccccc2c1=O`, the inhibition is 49.4% (active). Regarding `CCN1/C(=C\c2ccc3ccccc3[n+]2CC)Sc2cc(C)ccc21`, the inhibition is 88.3% (active). As for `O=C(Cc1nc2ccccc2[nH]c1=O)c1ccc(Cl)cc1`, the inhibition is 65.7% (active). As for `CN1/C(=c2/s/c(=C3/C(=O)N(c4ccccc4)NC3=Nc3ccccc3)n(C)c2=O)C(C)(C)c2ccccc21`, the figure is 92.8% (active); as for `CC1=CC2=NC(=O)/C(=C/c3coc4ccccc4c3=O)C(=N)N2O1`, 45.6% (active); as for `Cc1ccc(-n2c(C)cc(/C=N/Nc3ccc([N+](=O)[O-])cn3)c2C)c(C)c1`, 76.1% (active). In the case of `COc1cc(/C=C2/C(=O)NN(c3cccc(Cl)c3)C2=O)cc(Br)c1O` it was 150% (active). As for `CCN(CC)c1ccc(/C=N/Nc2nc(C)cc(C)n2)c(O)c1`, the figure is 44.9% (active); as for `N#C/C(=C(/O)COC(=O)COc1ccc(Cl)cc1)c1nc2ccccc2[nH]1`, 50.6% (active).

For `Cn1cccc1/C=C1\SC(=S)N(NC(=O)c2ccc(Cl)cc2)C1=O`, the inhibition is 113% (active). `Cc1cccc(COc2ccccc2/C=N/Nc2ccc([N+](=O)[O-])cc2)c1`: the inhibition was 98.6% (active).

Take `Cc1nc2ccccc2nc(=O)c1NNc1ccc([N+](=O)[O-])cc1`: the inhibition was 47.2% (active). With `O=C1NC(=O)C2C1C(c1ccc([N+](=O)[O-])cc1)=NN2Cc1ccccc1` (stereo not given), the inhibition was 48% (active). As for `Cc1ccc(-c2nn(-c3ccccc3)cc2/C=C2\SC(=S)N(CCCCCC(=O)O)C2=O)o1`, the figure is 73.6% (active). As for `O=C1Nc2cc(C(=O)N3CCN(c4ccc(F)cc4)CC3)ccc2NC1CSCc1cccc(F)c1` (stereo not given), the figure is 116% (active). In the case of `CN=c1scc(-c2cc(OC)ccc2OC)n1/N=C/c1c(C)[nH]c2ccccc12` it was 32.1% (active); in that of `Cc1ccc(S(=O)(=O)N(C)c2nc3ccccc3n3c(C(C)C)nnc23)cc1`, 3.03% (inactive). With `CCN1/C(=C/c2ccc3ccc(C)cc3[n+]2CC)Sc2ccccc21`, the inhibition is 59.6% (active). In the case of `O=C(Nc1ccc(S(=O)(=O)Nc2nccs2)cc1)c1cc(-c2ccncc2)nc2ccccc12` it was 64.3% (active); in that of `Fc1ccc2nc(Nc3nc4c(s3)CCCC4)sc2c1`, 37.5% (active).

For the origin of these results see PubChem BioAssay AID2153 (The Scripps Research Institute Molecular Screening Center, 2009).
